# Measured values as given in PubChem BioAssay AID1851 (National Center for Advancing Translational Sciences (NCATS), 2009).
# Out of some 16,000 compounds screened, about 5,800 (36%) were called active. Inconclusive results (about 23%) are left out. Calls come from the whole dose curve; as a rule, active = well fitted curve in the direction sought with a large enough effect; inconclusive = small, poorly fitted or top-dose-only effect, or effect the other way; inactive = no such curve, though single readings can be large or run the other way. The list shows a part of the results.
# Target: Cytochrome P450 2C19 (Homo sapiens) (UniProt P33261)
# Sequence (P33261 whole entry, looked up): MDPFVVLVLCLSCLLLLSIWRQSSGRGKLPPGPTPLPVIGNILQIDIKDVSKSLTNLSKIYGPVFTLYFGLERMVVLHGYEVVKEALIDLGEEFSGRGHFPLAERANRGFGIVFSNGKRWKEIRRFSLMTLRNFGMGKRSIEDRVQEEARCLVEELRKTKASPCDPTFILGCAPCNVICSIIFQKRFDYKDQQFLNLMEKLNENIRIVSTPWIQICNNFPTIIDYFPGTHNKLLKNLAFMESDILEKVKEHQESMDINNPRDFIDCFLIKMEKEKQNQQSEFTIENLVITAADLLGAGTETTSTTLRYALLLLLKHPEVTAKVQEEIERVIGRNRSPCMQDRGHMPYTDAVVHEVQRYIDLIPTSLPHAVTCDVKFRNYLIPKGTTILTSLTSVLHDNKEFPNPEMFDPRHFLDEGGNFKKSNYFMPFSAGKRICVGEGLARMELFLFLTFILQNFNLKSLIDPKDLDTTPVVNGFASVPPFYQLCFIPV
# Assay: Cytochrome panel assay with activity outcomes
# Settings: recombinant CYP, pro-luciferin dealkylation, luminescence, p450-cyp2c19; series mostly up to 57.1 µM; activity, negative = inhibition: at the top concentration
# % is set by controls: 0 for no effect and ±100 for the full control effect.
Compound,"activity, negative = inhibition",AC50
COC(=O)[C@@]1(Cc2ccc(OC)cc2)[C@H]2c3cc(C(=O)N4CCCC4)n(CCc4c[nH]c5cc(F)ccc45)c3C[C@H]2CN1C(=O)c1ccccc1,–,3.98 µM (active)
Cc1ccc(S(=O)(=O)NNc2ccccc2)cc1,–,2.82 µM (active)
C=C(C)CN(CC#N)CC(=C)C,27.9% [at 11.4 µM] (inactive),–
COCC(=O)N1CCC2(CCCN(c3ccncc3)C2)CC1,-23.3% (inactive),–
O=C(Nc1nnc(C2CC2)s1)C1Cc2ccccc2CN1S(=O)(=O)c1ccccc1F (stereo not given),–,0.0282 µM (active)
CC[C@](N)(C(=O)O)C(C)C,31.3% [at 11.4 µM] (inactive),–
CCCCCCCCCCCCCCCC[N+](C)(C)CCN(Cc1ccc(OC)cc1)c1ncccn1,-43.8% [at 25.6 µM] (inactive),–
COCCNc1ncnc2ccc(-c3c(C)noc3C)cc12,–,10 µM (active)
O=C(CCc1ccccc1)Nc1ncn[nH]1,-13.6% (inactive),–
COc1ccc2nc(N3C(=O)CC(Cc4ccc(Cl)cc4)C3=O)sc2c1 (stereo not given),–,3.55 µM (active)
Cc1cc(SCC(=O)c2ccccc2)nc(SCC(=O)c2ccccc2)n1,–,2 µM (active)
Cc1ccc(S(=O)(=O)N[C@H](C(=O)N2CCC(C(=O)NCC(=O)O)CC2)C(C)C)cc1,-10.1% (inactive),–
O=C1NC(=S)N/C1=C/c1cccc([N+](=O)[O-])c1O,-7.68% (inactive),–
C[C@@](N)(C(=O)O)c1ccc(P(=O)(O)O)cc1,13.2% (inactive),–
COc1cccc(-c2nnc3n2N=C(C(C)(C)C)CS3)c1,–,2.82 µM (active)
CC(C)CCn1c(Oc2ccccc2Cl)nc2c1c(=O)n(C)c(=O)n2C,–,15.8 µM (active)
Cc1cc(C)cc(Oc2nn[nH]n2)c1,-23% (inactive),–
Nc1nc(-c2cc(-c3cccc4ccccc34)nc(N)n2)cc(-c2cccc3ccccc23)n1,11.9% [at 11.4 µM] (inactive),–
C[C@H](CN(C)C)C(=O)c1ccccc1C(=O)O,12.3% [at 11.4 µM] (inactive),–
Cc1nc2cnc(N(C)C)nc2n(C2CC2)c1=O,-29% (inactive),–
Cc1cc(NC(=O)COC(=O)c2ccc(S(=O)(=O)N3CCCc4ccccc43)cc2)no1,–,4.47 µM (active)
N#CCCn1c(=O)c(-c2ccc(Cl)cc2)nc2cnc(Oc3cccc(Cl)c3)nc21,-6.9% (inactive),–
Cn1c(=O)c2c(nc(Cl)n2Cc2ccc(Cl)c(Cl)c2)n(C)c1=O,–,2 µM (active)

Compound,"activity, negative = inhibition",AC50
CCOC(=O)N1CCN(C(=O)CNS(=O)(=O)c2cccs2)CC1,–,8.91 µM (active)
COc1ncc2nc(CCc3ccccc3)c(=O)n(CCc3ccccc3)c2n1,–,7.94 µM (active)
Cn1sc(NC(=O)c2ccccc2)nc1=O,-23.1% (inactive),–
CCN(c1ccccc1)S(=O)(=O)c1ccc(NC(=S)NC(=O)c2ccc(Br)o2)cc1,–,8.91 µM (active)
CN1CCC2(CC1)CCN(C(=O)c1cc(C(F)(F)F)cc(C(F)(F)F)c1)CC2,-21.7% (inactive),–
CCCc1cc2c(cc1NC(=O)c1ccccc1Cl)OCO2,–,0.398 µM (active)
Cc1nc(S(=O)(=O)N(C)c2ccccc2)c(C#N)c(C)c1Cl,–,6.31 µM (active)
Cc1nc(Sc2ccccc2)c(C#N)cc1-c1ccccc1,–,0.631 µM (active)
CC(C)(C)c1cc(Br)c(O)c(CN(Cc2cc(C(C)(C)C)cc(Br)c2O)C2CCCCC2)c1,–,0.631 µM (active)
N[C@H](CCCP(=O)(O)O)C(=O)O,-15% (inactive),–
Fc1ccc(CN(C2=NCCN2)c2c(Cl)cccc2Cl)cc1,-36.9% (inactive),–
COc1cccc(Cn2c(=O)c(CCc3ccccc3)nc3cnc(N4CCNCC4)nc32)c1,–,25.1 µM (active)
COc1ccc(-c2noc(N(C)CC(=O)Nc3cccc(C(F)(F)F)c3)n2)cc1,–,4.47 µM (active)
O=C(NC(NC(=S)Nc1cc(Cl)ccc1Cl)C(Cl)(Cl)Cl)c1ccco1 (stereo not given),–,1.58 µM (active)
Clc1ccc2c(c1)C(N1CCNCC1)=Nc1ccccc1O2,-17.2% [at 25.6 µM] (inactive),–
O=C(c1ccncc1)N1CCC2(CC1)CCN(c1ncccn1)CC2,–,2.51 µM (active)
CCOc1ccccc1Nc1ccc(N)cc1S(=O)(=O)O,-16.1% [at 11.4 µM] (inactive),–
COc1cc(C2C(C#N)=C(N)N(c3sc4c(c3C#N)CCCC4)C3=C2C(=O)CC(C)(C)C3)cc(OC)c1OC (stereo not given),–,10 µM (active)
COCc1c(C(N)=O)nnn1-c1nonc1N,–,inactive
Cc1cc(C2(c3cc(C)c(O)c(C(=O)O)c3)OS(=O)(=O)c3ccccc32)cc(C(=O)O)c1O,12.7% [at 11.4 µM] (inactive),–
Cc1nn2c3c(cnc2c1-c1ccccc1)C(=O)CC(c1ccccc1)C3 (stereo not given),–,7.08 µM (active)
O=C(NCCCn1ccnc1)Nc1ccc(Cl)cc1,–,0.0562 µM (active)
Cc1noc(C)c1-c1nc(NCCN2CCOCC2)c2ccccc2n1,–,7.94 µM (active)

Compound,"activity, negative = inhibition",AC50
CN(C)CN1C(=O)S/C(=C2/C(=O)N(CN(C)C)c3ccccc32)C1=O,21.4% [at 11.4 µM] (inactive),–
Cn1cccc1C(=O)N1CCC2(CC1)CCN(c1ncccn1)CC2,-26.1% (inactive),–
Cn1ncc(C#N)c1/N=C/N1CCCCCC1,–,14.1 µM (active)
Cc1ccc2nc(/C(C#N)=C\c3ccc(OC(=O)c4cccs4)cc3)[nH]c2c1,–,2.24 µM (active)
Oc1ccc(Cl)cc1C=Nc1cnc2ccccc2c1,-4.43% [at 11.4 µM] (inactive),–
CS(=O)(=O)N(CC(=O)Nc1c(F)cccc1F)c1ccc(C23CC4CC(CC(C4)C2)C3)cc1,–,11.2 µM (active)
Cc1cc2cc3c(C)cc(=O)oc3c(C)c2o1,7.53% [at 25.6 µM] (inactive),–
CCNc1ncc2nc(-c3ccccc3)c(=O)n(C3CC3)c2n1,-28.2% (inactive),–
CC[n+]1c(P(=O)([O-])c2ccccc2)[nH]c2ccccc21,-15.5% (inactive),–
COc1ccccc1CNc1ncnc2ccc(-c3cccc(C#N)c3)cc12,–,5.01 µM (active)
COc1ccc(O[C@H]2C=C[C@@H](c3ccccc3)O[C@@H]2CO/N=C(\C)CCN2CCCCc3nc(C)c(C)cc32)cc1,–,2.51 µM (active)
OCCN(C=NC1=NN(c2cccc(C(F)(F)F)c2)CC1)CCO,1.91% (inactive),–
CN1CCN(c2ncnc3ccc(-c4ccccc4C#N)cc23)CC1,–,inactive
CCOC(=O)N/N=C1/C[C@@H](O)[C@@H](O)[C@@H]2[C@@H]3C(=O)N([C@@H](C)c4ccccc4)C(=O)[C@H]3CC[C@@H]12,-0.98% [at 11.4 µM] (inactive),–
O=C(Nc1ccccc1N1CCOCC1)c1ccc([N+](=O)[O-])cc1,-15.9% (inactive),–
O=C(c1cc(C(F)(F)F)cc(C(F)(F)F)c1)N1CCC2(CCN(Cc3ccccc3)CC2)CC1,3.98% (inactive),–
O=C(N/N=C1/C[C@@H](O)[C@@H](O)[C@@H]2[C@H]3C(=O)N(c4ccc(F)cc4F)C(=O)[C@@H]3CC[C@H]12)OCc1ccccc1,-27.3% [at 11.4 µM] (inactive),–
COc1cc2c(cc1OC)C(C(=O)Nc1ccc3c(c1)OCCO3)C(c1cccnc1)N(C)C2=O (stereo not given),-8.51% (inactive),–
COc1ccccc1CNc1ncnc2ccc(-c3ccccc3C#N)cc12,–,7.94 µM (active)
CN(C(=O)c1c(O)c2ccccc2n(C)c1=O)c1ccccc1,-26.4% (inactive),–
COc1ccc(/C=C(/C#N)C(=O)Nc2cc(C)ccc2C)cc1C(=O)O,-1.9% (inactive),–
CCNc1ncc2nc(-c3ccc(OC)cc3)c(=O)n(Cc3cccs3)c2n1,1.48% (inactive),–
O=C(CSc1ccc(Cl)cc1)Nc1cccc(NC(=O)c2ccco2)c1,–,2.51 µM (active)

Compound,"activity, negative = inhibition",AC50
Cc1ccc(C)c(C(=O)CN2C(=O)c3ccccc3S2(=O)=O)c1,-41.5% (inactive),–
O=C(CSc1nc2ccc([N+](=O)[O-])cc2s1)c1ccc2ccccc2c1,-43.1% [at 11.4 µM] (inactive),–
CC(=O)c1cnc2c(C(=O)O)cnn2c1C,-3.66% (inactive),–
COc1cccc(-c2csc(N3CCN(CC(=O)NNC(=O)c4ccc(Cl)cc4)CC3)n2)c1,–,1.26 µM (active)
Cc1cc2c(=O)[nH]c(N)nc2nc1C,20.6% [at 11.4 µM] (inactive),–
CCCCOC(=O)CSCC(=O)Nc1cc(C)on1,–,8.91 µM (active)
c1ccc(CNc2ccnc(-c3ccoc3)n2)cc1,–,3.98 µM (active)
CCc1ccc(OCC(=O)OC2CCS(=O)(=O)C2)cc1 (stereo not given),-23.3% (inactive),–
CCOc1ccccc1NC(=O)CSc1nnc(-c2cnccn2)n1C,–,15.8 µM (active)
Cn1cnc2c(NC3CCCC3)ncnc21,-28% (inactive),–
COc1cccc(Cn2c(=O)c(-c3cccs3)nc3cnc(Nc4cccc(OC)c4)nc32)c1,-9.76% (inactive),–
O=S(=O)(c1cnccc1N1CCN(CCO)CC1)N1CCCC1,33.1% [at 11.4 µM] (inactive),–
COc1cc(NC(=O)c2cc3nc(-c4ccccc4)cc(-c4ccccc4)n3n2)cc(OC)c1OC,–,6.31 µM (active)
CCCCCCCCCCCCCCC[C@@H](O)[C@@H](N)CO,–,inactive
Cc1cc(C)c(S(=O)(=O)NCC2CCC(C(=O)NCc3ccc4c(c3)OCO4)CC2)c(C)c1 (stereo not given),–,6.31 µM (active)
COc1ccc2cc3[n+](cc2c1OC)CCc1cc2c(cc1-3)OCO2,-19.4% [at 25.6 µM] (inactive),–
O=[N+]([O-])c1ccc(S(=O)(=O)Cc2ccccc2)c2nonc12,–,3.16 µM (active)
COCC(=O)N1CCC2(CC1)CN(C(c1ccccc1)c1ccccc1)C2,-8.51% (inactive),–
COC(=O)[C@@]1(Cc2ccc(F)cc2)[C@@H]2C(=CC(=O)[C@H]2CC(=O)C(=O)N(C)C)CN1C(=O)c1ccccc1,–,25.1 µM (active)
C[C@@H](N)C(=O)O,-2.97% (inactive),–
CCN(CC)c1ccc2c(c1)OC(N)=C(C#N)C2c1cccnc1 (stereo not given),–,0.891 µM (active)
